# Source: PubChem BioAssay (NCI)
# About 83,000 compounds went through this panel and 20% of them were active in at least one assay; those are over-represented in the sample as a whole.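 Treatment: one concentration, 48 hours, 96-well format. Scoring: percent growth, with anything below 10 considered active.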 Unmarked numbers belong to inactive results. The source made the active and inactive calls.
# Experiments:
# Assay in all cases: NCI-60 one-dose screen, 48 h (100 = growth as untreated, 0 = no growth, -100 = all killed)
# Settings in all cases: 10 µM unless noted
# NCI-H23 lung = system: NCI-H23 lung
# NCI-H226 lung = system: NCI-H226 lung
# NCI-H322M lung = system: NCI-H322M lung
# HOP-62 NSCLC = system: HOP-62 NSCLC
# NCI-H460 lung = system: NCI-H460 lung
# HOP-92 NSCLC = system: HOP-92 NSCLC
# NCI-H522 lung = system: NCI-H522 lung
# A549/ATCC NSCLC = system: A549/ATCC NSCLC
# 786-0 renal = system: 786-0 renal
# COLO 205 colon = system: COLO 205 colon
# DU-145 prostate = system: DU-145 prostate
# K-562 leukemia = system: K-562 leukemia
# MALME-3M melanoma = system: MALME-3M melanoma
# MDA-MB-231 breast = system: MDA-MB-231 breast
# RXF 393 renal = system: RXF 393 renal
# SF-268 CNS = system: SF-268 CNS
# SF-295 CNS = system: SF-295 CNS
# SF-539 CNS = system: SF-539 CNS
# UACC-257 melanoma = system: UACC-257 melanoma
# M14 melanoma = system: M14 melanoma
Structure (SMILES),growth (NCI-H23 lung),growth (NCI-H226 lung),growth (NCI-H322M lung),growth (HOP-62 NSCLC),growth (NCI-H460 lung),growth (HOP-92 NSCLC),growth (NCI-H522 lung),growth (A549/ATCC NSCLC),growth (786-0 renal),growth (COLO 205 colon),growth (DU-145 prostate),growth (K-562 leukemia),growth (MALME-3M melanoma),growth (MDA-MB-231 breast),growth (RXF 393 renal),growth (SF-268 CNS),growth (SF-295 CNS),growth (SF-539 CNS),growth (UACC-257 melanoma),growth (M14 melanoma)
CC1=NC2=CC=CC3=NC(C(Cl)(Cl)Cl)=NC(=N1)N23,59.9%,83.5%,92.5%,96.2%,69.1%,118%,54.9%,80%,88.7%,88.9%,50.4%,80.2%,33.6%,81.3%,38%,78%,95.6%,88.9%,63.9%,79.3%
COc1ccc(-n2c(-c3ccccc3)c(-c3ccccc3)c3c(SCC(=O)N/N=C/c4ccc(Cl)cc4)ncnc32)cc1,68.2%,76.6%,97.2%,85.5%,102%,66.8%,83.5%,93.1%,92.5%,104%,95.4%,80.7%,107%,82.1%,97.3%,88.5%,92.9%,93.8%,95.1%,99.5%
O=C(CCl)N(C1CCCCC1)C1CCCCC1,87.9%,105%,98.8%,119%,107%,92.8%,-36.8% (active),115%,99.3%,109%,112%,104%,112%,120%,107%,103%,98.3%,105%,105%,96.2%
NC(=O)c1c(NC(=S)Nc2ccc(OC(F)(F)F)cc2)sc2c1CCC1(C2)OCCO1,94.7%,92.9%,89.2%,99.9%,99.1%,96.3%,83%,97.3%,98.5%,108%,112%,94.6%,109%,98.9%,116%,103%,93.4%,99%,97.1%,97.2%
Cc1cc(N/N=C/c2nc(-c3ccccc3)oc2C)c2cc(Cl)ccc2n1,-19.6% (active),81.4%,-54.8% (active),10.5%,-78.3% (active),-61.9% (active),-59.4% (active),-76.8% (active),-83.1% (active),-71.9% (active),-31.3% (active),-29.3% (active),-88.9% (active),-95.1% (active),-88.3% (active),-60.3% (active),-85% (active),8.72% (active),106%,-87.4% (active)
O=C(CN1CCN(c2cc3c(cc2F)c(=O)c(C(=O)N/N=C/c2ccccc2O)cn3C2CC2)CC1)N/N=C\c1ccccc1O,28.2%,36.4%,25.4%,24.5%,0.87% (active),52%,22.6%,17.8%,7.83% (active),17.4%,21.2%,8.3% (active),22.3%,25.3%,27.9%,16.6%,21.5%,11.1%,20%,-27.6% (active)
Clc1cc(Cl)cc(-c2ccc(-c3ccc(/C=N/NC4=NCCN4)cc3)s2)c1,39.1%,85.1%,98.3%,71%,4.5% (active),38.9%,71.4%,-22.4% (active),75.8%,-17.1% (active),23.4%,-1.14% (active),98.3%,61.5%,60.6%,76.2%,93.7%,84%,103%,94.4%
COc1cccc(-c2nc3sccn3c2-c2ccnc(NCCCNS(=O)(=O)c3ccc(F)cc3)c2)c1,30.6%,27.5%,69.9%,64.1%,34.8%,58.8%,29.3%,23.2%,56.8%,33.1%,34%,17.8%,39.6%,57.4%,63.2%,41.2%,18.6%,67.2%,35.6%,25.7%
CCCCNC(=O)Oc1ccc(/C(=C(\C)c2ccccc2)c2ccc(OCCN(CC)CC)cc2)cc1,77.5%,85.4%,86.3%,88.2%,56.1%,43.3%,53.4%,62.2%,67.3%,58.5%,89.3%,8.28% (active),76.1%,103%,52.8%,68.5%,91.1%,48.3%,19.3%,6.41% (active)
CCC(C)/C(=C\C#N)NCCCN/C(=C/C#N)C(C)CC (stereo not given),97.3%,103%,103%,106%,116%,86.5%,83.5%,103%,98.1%,111%,122%,98.8%,108%,103%,115%,113%,105%,97.1%,106%,96.1%
O=C1NC(=C(Cl)Cl)/C(=N/S(=O)(=O)N2CCC(C3(C(F)(F)F)N=N3)CC2)N1,45.3%,106%,95.8%,104%,100%,87%,-58% (active),106%,103%,26%,102%,8.72% (active),100%,71.2%,79.5%,86%,101%,98.2%,97.2%,98.9%
COc1ccc(OC)c(/C=C2\Oc3cc(OCCCN4CCCC4)ccc3C2=O)c1,80.6%,88.7%,88.9%,95.6%,61.3%,77.6%,89.6%,81.2%,84.2%,85.6%,79.6%,-5.23% (active),104%,68.8%,73.4%,79.8%,97.4%,46%,40.5%,-2.52% (active)
COc1ccccc1CNCCCN1C(=O)c2ccc3c4c(ccc(c24)C1=O)C(=O)N(CCCNCCCCNCCCN)C3=O,1.96% (active),-59.9% (active),-4.96% (active),-55.2% (active),-30.2% (active),5.16% (active),-41.7% (active),-48.2% (active),3.83% (active),-78.9% (active),-92.6% (active),-15.1% (active),-91.8% (active),15%,-66.8% (active),1.6% (active),1.52% (active),-55.9% (active),-91.1% (active),-70.8% (active)
Cc1ccc(-c2cc3nc(C(Cl)Cl)nc(-c4ccccc4C)n3n2)cc1,74%,100%,86.6%,68.3%,81.4%,64.7%,69.9%,23.3%,84.1%,54.1%,46.9%,17.9%,72.8%,66.8%,22.8%,92.6%,77.3%,86.5%,101%,93.8%
CC(C)(C)n1cc(-c2ccnc(NCCCNS(=O)(=O)c3ccc(F)cc3)c2)c(-c2cccc(O)c2)n1,57.9%,51.2%,60.5%,74%,18.3%,60.3%,39.1%,40%,22.6%,13%,63.4%,9.04% (active),38.1%,33.2%,38.7%,51.4%,26.8%,28.4%,50.1%,29%
